Compound activity from PubChem.
A selection: hits, their analogues and other compounds. The true share with any hit is near 4.5%.
hcDAF12 agonist = activates DAF-12 receptor from parasite H. contortus. HEK293 hcDAF-12 lit1-tk-luc reporter, luminescence; 0% DMSO, 100% Δ7-dafachronic acid. activation, % at 6.8 µM. hit rate 1.4% among 370,000;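 active means activation above the mean of all tested compounds plus 3 SD, cut at about 5.5% in these data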;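 further: 100% = response to 3 µM Δ7-dafachronic acid high control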
GAA850 FXN act = frataxin GAA850 promoter activation; HEK293 lucGAA850 FXN promoter luciferase reporter, 24 h; percent of 10 µM SAHA response; activation, % at 6 µM; AID 540364; hit rate 0.56% among 360,000;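 active means activation above the average of all compounds screened plus 3 SD, cutoff fixed separately per campaign, cut at about 7.5% in these data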;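 further: 0% = DMSO wells and 100% = 10 µM SAHA wells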
ssDAF-12 act = S. stercoralis DAF-12 activation, primary screen | HEK293 ssDAF-12/GRIP1 lit1-tk-luc reporter, luminescence; % of 3 µM dafachronic acid response | activation, % at 6.8 µM | hit rate 1% among 370,000;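 active means activation above the mean over all tested compounds plus 3 SD, cut at about 0.9% in these data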;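 further: 0% = DMSO-only wells and 100% = 3 µM delta7-dafachronic acid wells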
hgDAF-12 ag = agonists of H. glycines DAF-12 nuclear receptor. HEK293 GAL4-hgDAF12 UAS-luciferase reporter, agonist luminescence; normalized to butyrate control. activation, % at 6.8 µM. hit rate 1.8% among 370,000. AID 687014;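 active means activation above a cutoff set at the mean of all screened compounds plus 3 SD, cut at about 10% in these data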;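 further: 0% = DMSO wells and 100% = sodium butyrate wells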
DAX1 inh-1 = NR0B1 (DAX1) inhibition | HEK293 Gal4-DAX1 luciferase reporter, luminescence | P51843 | hit rate 0.99% among 340,000 | inhibition, % at 6.75 µM;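 active means inhibition above the mean over all tested compounds plus 3 SD, cut at about 4.2% in these data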;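 further: 0% = DAX1-transfected cells with DMSO and 100% = empty-vector control cells with DMSO; inhibition shows as a rise in luminescence from relieved DAX1 repression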
Target sequence (P51843 207-470 limits assumed): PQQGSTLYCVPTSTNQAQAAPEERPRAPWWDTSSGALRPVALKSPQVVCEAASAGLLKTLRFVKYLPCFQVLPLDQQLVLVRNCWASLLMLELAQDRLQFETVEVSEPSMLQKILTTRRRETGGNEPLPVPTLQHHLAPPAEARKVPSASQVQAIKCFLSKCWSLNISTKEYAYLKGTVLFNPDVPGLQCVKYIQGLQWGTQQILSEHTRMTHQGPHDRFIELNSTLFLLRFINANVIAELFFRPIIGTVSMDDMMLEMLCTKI
DAX1 inh-2 = DAX1 (NR0B1) inhibition, primary screen; HEK293T StAR-luciferase reporter, SF-1/DAX-1 repression relief; inhibition, % at 6.8 µM; hit rate 1.1% among 370,000;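 active means inhibition above the mean over all tested compounds plus 3 SD, cut at about 3.6% in these data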;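 further: 0% = DAX-1 cells with DMSO and 100% = cells lacking DAX-1 with DMSO; higher inhibition means more luminescence from relief of DAX-1 repression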
DAX1 conf = NR0B1 (human) inhibition, confirmation; AID 652134; shares compounds with DAX1 inh-2; hit rate 87% among 2,400; inhibition, % at 6.8 µM; HEK293T StAR-promoter luciferase reporter, SF-1/DAX-1 repression;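 active means inhibition above the average of every tested compound plus 3 SD, cut at about 3.8% in these data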;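 further: 0% = DAX-1 cells with DMSO and 100% = no DAX-1 control cells with DMSO; active compounds raise luminescence by relieving repression of the StAR reporter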
SF1 AF2mut Luc = counter-screen for DAX1 inhibitors: nonselective inhibitors with SF-1 AF2 mutant. shares compounds with DAX1 inh-2. HEK293 StAR-luciferase, luminescence. inhibition, % at 6.8 µM. hit rate 78% among 2,400;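 active means inhibition above the mean of all tested compounds plus 3 SD, cut at about 3% in these data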;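 further: 0% = DAX-1 transfected cells with DMSO and 100% = cells without DAX-1 with DMSO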
LXR ag = counter-screen for hcDAF-12 agonists: agonists of human LXR-beta; HEK293 Gal4-LXR tk-luc reporter, luminescence, 24 h; normalized: DMSO 0%, positive control 100%; activation, % at 6.8 µM; shares compounds with hcDAF12 agonist; 3,400 tested, under 10 active;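 active means mean percent activation of the reporter above a cutoff set as the average over tested compounds plus their standard deviation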
Target sequence (P55055 whole entry, looked up, the tested form may be a part): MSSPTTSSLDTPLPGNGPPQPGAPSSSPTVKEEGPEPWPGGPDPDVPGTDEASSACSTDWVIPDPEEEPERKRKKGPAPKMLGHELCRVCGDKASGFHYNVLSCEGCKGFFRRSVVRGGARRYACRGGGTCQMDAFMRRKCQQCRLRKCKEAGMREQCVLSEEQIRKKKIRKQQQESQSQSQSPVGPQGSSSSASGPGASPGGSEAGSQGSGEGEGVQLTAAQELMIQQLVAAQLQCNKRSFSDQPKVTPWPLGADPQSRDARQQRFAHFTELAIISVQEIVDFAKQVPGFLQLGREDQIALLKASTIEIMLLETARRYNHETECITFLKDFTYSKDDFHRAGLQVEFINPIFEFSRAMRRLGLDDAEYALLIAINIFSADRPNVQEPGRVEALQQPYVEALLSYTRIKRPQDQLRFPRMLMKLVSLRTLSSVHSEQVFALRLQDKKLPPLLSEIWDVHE
hcDAF12 ag = hcDAF-12 agonism, confirmation assay. shares compounds with hcDAF12 agonist. HEK293 hcDAF-12 lit1-tk-luc reporter, luminescence; % of Δ7-dafachronic acid response. activation, % at 6.8 µM. hit rate 61% among 3,400. AID 743032;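 active means mean activation across triplicate tests above the threshold derived from the earlier primary screen, cut at about 5.5% in these data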;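 further: 0% = DMSO only wells and 100% = 3 µM Δ7-dafachronic acid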
hgDAF12 conf = hgDAF-12 agonism, confirmation assay; shares compounds with hgDAF-12 ag; hit rate 80% among 3,300; activation, % at 6.8 µM; HEK293 GAL4-hgDAF12 luciferase reporter, agonist mode; percent of butyrate response;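 active means mean activation over triplicate wells above the hit cutoff derived from the earlier primary screen, cut at about 11% in these data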;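 further: 0% = DMSO low control and 100% = 2 mM sodium butyrate high control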
LXRb DAF12 ctr = LXR-beta agonism as DAF-12 counter-screen; HEK293 Gal4-LXR luciferase reporter, 24 h; activation, % at 6.8 µM; 3,300 tested, under 10 active; shares compounds with hgDAF-12 ag;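 active means mean activation of the triplicate above a set limit carried over from the primary screen, none filed active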
* hit, by the source's call; . = no result given.

SMILES	hcDAF12 agonist	GAA850 FXN act	ssDAF-12 act	hgDAF-12 ag	DAX1 inh-1	DAX1 inh-2	DAX1 conf	SF1 AF2mut Luc	hgDAF12 conf	LXRb DAF12 ctr	others
COc1cc(SC)ccc1C(=O)Nc1ccccn1	10.0*	3.4	1.0*	18.9*	-2.8	5.0*	9.6*	5.2*	13.7*	0.9	LXR ag=2.3;hcDAF12 ag=7.2*
COc1ccc(N2CCCN(CC(=O)Nc3ccc(Cl)cc3)CC2)cc1	-2.3	.	-0.7	-1.1	.	1.3	.	.	.	.
Cc1cc(Br)ccc1OCC(=O)N1CCCCCC1	0.0	-1.2	-1.1	1.9	2.2	-0.6	.	.	.	.
CC(=O)N/N=C\c1cccc(OC/C=C/c2ccccc2)c1	2.7	4.0	-0.2	13.7*	-1.6	10.2*	8.9*	5.2*	15.8*	0.8
Cc1cnc2nc(-c3ccccc3)ccc2c1	6.8*	.	1.0*	17.2*	.	8.2*	10.9*	6.8*	19.1*	0.9	LXR ag=1.6;hcDAF12 ag=6.6*
CCOc1ccc(/C=N/NC(=O)Nc2ccccc2)cc1	5.1	3.5	-0.6	18.5*	1.1	6.6*	9.2*	5.2*	19.6*	0.8
COc1ccc(/C=N/Nc2cc(OC)ncn2)cc1	9.2*	4.2	2.2*	14.1*	-1.4	6.5*	15.0*	7.2*	16.5*	1.0	LXR ag=1.4;hcDAF12 ag=9.4*
CCOc1ccc(/C=C/C(=O)Oc2ccc(OC)cc2)cc1	-1.4	0.5	-1.0	0.4	1.5	0.2	.	.	.	.
O=S(=O)(NNc1ncc(C(F)(F)F)cc1Cl)c1ccc(F)cc1F	3.2	0.2	0.3	1.5	0.7	2.6	.	.	.	.
COc1ccc2oc3cc(NCCN(C)C)ccc3c(=O)c2c1	9.2*	.	2.2*	43.0*	.	16.0*	21.7*	13.1*	41.6*	1.4	LXR ag=2.2;hcDAF12 ag=8.4*
CCC(C)(C)n1nnnc1C(c1cc2cc(C)ccc2[nH]c1=O)N1CCCc2ccccc21 (configuration not stated)	4.6	0.3	0.9	1.2	0.9	0.1	.	.	.	.
O=C(CCCc1cccs1)Nc1ccc2c(c1)OCO2	2.9	3.6	0.8	22.0*	6.0*	5.5*	9.7*	6.7*	14.1*	0.6
Cc1ccc(NCc2nc3ccccc3n2C)cc1	14.8*	6.3	3.5*	14.5*	2.9	6.3*	15.4*	8.2*	17.6*	0.9	LXR ag=1.2;hcDAF12 ag=16.7*
CN1CC=C(c2ccc(C(F)(F)F)cc2)N(c2ccc(Br)cc2)C1=O	-0.8	.	-1.3	1.8	.	-1.3	.	.	.	.
O=C(CNc1cccc2ccccc12)N/N=C/c1ccc[nH]1	3.9	-1.2	-0.6	-1.1	1.6	-0.2	.	.	.	.
O=S1(=O)CCC(NC(=S)Nc2ccc3ccccc3c2)C1 (configuration not stated)	3.7	2.8	-0.2	1.2	2.2	0.4	.	.	.	.
Cc1ccc(N=Nc2ccc3ccccc3c2O)cc1	5.4	-6.2	-0.6	-2.3	3.6	0.2	.	.	.	.
Cc1ccc(C(=O)N(C)[C@H]2C[C@H]3c4[nH]c5c(-c6cccc(C)c6)cccc5c4CCN3C[C@H]2[C@H](C)O)cc1	-4.2	.	-1.6	2.0	.	0.3	.	.	.	.
COc1cc(Cl)ccc1OCc1cc(C(=O)N2CCCC(OC)C2)no1 (configuration not stated)	4.4	4.1	0.2	18.5*	1.0	8.1*	6.6*	4.1*	17.4*	0.7
Cc1cc(C)nc(Nc2ccc(O)cc2)n1	-1.2	-0.1	-1.2	-0.6	0.4	-0.3	.	.	.	.
CC(C)c1cc(C(=O)Nc2cccc(Cl)c2)no1	7.8*	3.2	0.7	19.2*	0.9	4.6*	16.4*	9.3*	18.9*	1.1	LXR ag=1.5;hcDAF12 ag=5.8*
CN(C)c1ccc(-c2nnc(-c3cccs3)o2)cc1	4.8	3.2	0.5	19.8*	4.4*	5.8*	14.5*	5.9*	16.8*	1.2
O=C(O)c1ccc(N/N=C/c2ccc(-c3ccccc3Cl)o2)cc1	9.8*	5.2	1.3*	23.8*	-0.8	9.2*	26.1*	10.5*	12.3*	1.1	LXR ag=1.6;hcDAF12 ag=11.7*
C[C@H]1[C@H](C)CC[C@]2(C(=O)O)CC[C@]3(C)C(=CC[C@@H]4[C@@]5(C)CC[C@H](O)C(C)(C)[C@@H]5CC[C@]43C)[C@H]12	1.5	0.2	-1.2	0.1	0.1	0.0	.	.	.	.
COCC#Cc1ccc(CC[C@H]2O[C@H]3CC[C@@H](CO)O[C@H]3C[C@H]2n2cc(C3CC3)nn2)cc1	-1.5	.	-0.8	-0.4	.	-0.3	.	.	.	.
SMILES	hcDAF12 agonist	GAA850 FXN act	ssDAF-12 act	hgDAF-12 ag	DAX1 inh-1	DAX1 inh-2	DAX1 conf	SF1 AF2mut Luc	hgDAF12 conf	LXRb DAF12 ctr	others
CC(=O)N/C(=C\c1ccccc1)C(=O)OCC(=O)NC(=O)c1ccccc1	-0.5	1.1	-0.2	4.5	-0.3	0.1	.	.	.	.
O=C(Nc1cccc(Br)c1)c1cc2ccccc2o1	9.1*	6.6	0.1	25.8*	4.3*	5.1*	12.0*	7.0*	20.9*	0.9	LXR ag=1.0;hcDAF12 ag=5.9*
NC(=O)c1ccc(OCc2ccccc2)nc1	3.7	3.5	0.1	15.0*	3.0	5.0*	5.8*	3.3*	11.4*	0.4
O=C(CSc1ccccc1)Nc1ccc2c(c1)OCCO2	5.5	4.6	1.0*	15.4*	2.9	11.4*	13.9*	7.5*	14.9*	0.8
Cc1ccc(N2CC(=O)N(NC(=O)CN3CCN(c4ccccc4)CC3)CC2=O)cc1	0.3	-1.1	-1.3	-0.6	2.4	-0.5	.	.	.	.
CCCc1ccc(OC(=O)c2ccc(O)cc2Cl)cc1	8.4*	3.1	0.6	16.4*	2.1	5.3*	13.9*	6.0*	2.3	0.6	LXR ag=1.6;hcDAF12 ag=8.1*
Cc1ccc(C(=O)C2CCN(CC(=O)NC(C)C)CC2)cc1	-1.4	.	-1.9	-1.3	.	0.8	.	.	.	.
CN(C)[C@H]1CCN(c2ccc3c(c2)O[C@@H]2CCN(C2)S3(=O)=O)C1	0.0	.	0.2	2.6	.	0.7	.	.	.	.
COc1ccc(Nc2cc(Nc3ccc(OC)cc3)ncn2)cc1	-1.3	-0.8	-1.5	-1.1	0.2	-0.4	.	.	.	.
